The values below come from PMC7862700, “An all-to-all approach to the identification of sequence-specific readers for epigenetic DNA modifications on cytosine”.

What all share (assay): DAPPL (digital affinity profiling via proximity ligation, sequencing); 10 mM Tris-HCl pH 7.5, 50 mM NaCl, 1 mM DTT, 4% glycerol, room temperature, 30 min; GST-TFs on glutathione beads, 16-mer random dsDNA library, 0.1% formaldehyde crosslink after washing; high values mean tight binding
The target in one assay is T1, FEV (Homo sapiens, UniProt Q99581 1-238).
T1 sequence: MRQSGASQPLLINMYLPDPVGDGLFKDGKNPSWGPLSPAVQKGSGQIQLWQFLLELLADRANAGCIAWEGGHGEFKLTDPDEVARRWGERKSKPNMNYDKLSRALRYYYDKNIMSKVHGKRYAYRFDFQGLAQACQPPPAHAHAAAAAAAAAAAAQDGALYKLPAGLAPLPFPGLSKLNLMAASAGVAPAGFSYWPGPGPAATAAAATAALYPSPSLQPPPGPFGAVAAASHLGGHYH
As to conditions: protein: recombinant; tags: N-terminal GST; dsDNA, one strand shown. An outline of the steps:
(§1)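 After expression in yeast as GST fusions, human transcription factors were bound to glutathione beads, DNA-barcoded and mixed with a tag-only sample. The pools were incubated with 200 nmole of a 16-mer random double-stranded DNA library in Tris/NaCl/DTT/glycerol buffer (30 min, room temperature), washed and crosslinked with 0.1% formaldehyde. Proximity ligation with BsaI/T4 ligase ran for 1 h at 37 °C, before PCR amplification and sequencing on an Illumina NextSeq500. Binding signal is a hexamer's read frequency for a factor divided by its frequency for the tag-only sample.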

Another assay addresses ETV5 (Homo sapiens, UniProt P41161 1-510). As to conditions: protein: recombinant; tags: N-terminal GST; dsDNA, one strand shown. Summed up: as §1
For another assay, the target named is HSF1 (Homo sapiens, UniProt Q00613 1-529). The note with it: protein: recombinant; tags: N-terminal GST; chain copies: 3; dsDNA, one strand shown. An outline of the steps: as §1
For the next assay, the target named is T2, SPIC (Homo sapiens, UniProt Q8N5J4 1-248).
T2 sequence: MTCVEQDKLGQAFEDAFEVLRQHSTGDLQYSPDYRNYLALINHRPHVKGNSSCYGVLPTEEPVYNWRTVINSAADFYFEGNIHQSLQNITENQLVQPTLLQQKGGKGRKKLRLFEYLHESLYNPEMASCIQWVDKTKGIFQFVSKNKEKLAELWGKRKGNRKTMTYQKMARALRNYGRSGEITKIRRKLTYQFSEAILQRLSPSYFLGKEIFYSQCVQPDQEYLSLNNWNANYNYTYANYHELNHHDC
The note with it: protein: recombinant; tags: N-terminal GST; dsDNA, one strand shown. An outline of the steps: as §1

The target in a further assay is ELF4 (Homo sapiens, UniProt Q99607 1-663). As to conditions: protein: recombinant; tags: N-terminal GST; dsDNA, one strand shown. Summed up: as §1
Another assay concerns the target T3, ELK4 (Homo sapiens, UniProt P28324-2 1-405).
T3 sequence: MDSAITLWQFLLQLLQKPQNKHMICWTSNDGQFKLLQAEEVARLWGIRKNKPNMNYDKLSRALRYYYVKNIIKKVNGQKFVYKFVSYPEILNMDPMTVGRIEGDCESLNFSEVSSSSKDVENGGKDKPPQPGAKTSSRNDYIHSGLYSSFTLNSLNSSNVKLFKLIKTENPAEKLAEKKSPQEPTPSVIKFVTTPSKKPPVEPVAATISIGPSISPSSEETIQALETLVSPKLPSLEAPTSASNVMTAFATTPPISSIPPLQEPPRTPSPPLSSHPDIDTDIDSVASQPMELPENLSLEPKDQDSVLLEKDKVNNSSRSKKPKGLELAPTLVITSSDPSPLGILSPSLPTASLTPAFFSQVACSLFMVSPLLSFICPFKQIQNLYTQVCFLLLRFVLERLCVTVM
As to conditions: protein: recombinant; tags: N-terminal GST; dsDNA, one strand shown. An outline of the steps:
as §1

The target of a further assay is T4, ETV2 (Homo sapiens, UniProt O00321 1-342).
T4 sequence: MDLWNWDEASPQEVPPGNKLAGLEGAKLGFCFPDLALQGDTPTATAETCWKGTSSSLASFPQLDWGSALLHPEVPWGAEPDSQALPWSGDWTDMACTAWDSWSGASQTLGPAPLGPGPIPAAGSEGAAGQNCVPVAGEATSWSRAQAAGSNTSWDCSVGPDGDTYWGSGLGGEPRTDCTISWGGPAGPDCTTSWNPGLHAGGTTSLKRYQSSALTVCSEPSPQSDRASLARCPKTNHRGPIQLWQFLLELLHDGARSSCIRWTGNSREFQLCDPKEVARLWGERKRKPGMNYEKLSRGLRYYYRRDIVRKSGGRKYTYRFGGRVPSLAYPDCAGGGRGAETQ
The note with it: protein: recombinant; tags: N-terminal GST; dsDNA, one strand shown. Summed up:
as §1

The target of the next assay is T5, ELF3 (Homo sapiens, UniProt P78545 1-371).
T5 sequence: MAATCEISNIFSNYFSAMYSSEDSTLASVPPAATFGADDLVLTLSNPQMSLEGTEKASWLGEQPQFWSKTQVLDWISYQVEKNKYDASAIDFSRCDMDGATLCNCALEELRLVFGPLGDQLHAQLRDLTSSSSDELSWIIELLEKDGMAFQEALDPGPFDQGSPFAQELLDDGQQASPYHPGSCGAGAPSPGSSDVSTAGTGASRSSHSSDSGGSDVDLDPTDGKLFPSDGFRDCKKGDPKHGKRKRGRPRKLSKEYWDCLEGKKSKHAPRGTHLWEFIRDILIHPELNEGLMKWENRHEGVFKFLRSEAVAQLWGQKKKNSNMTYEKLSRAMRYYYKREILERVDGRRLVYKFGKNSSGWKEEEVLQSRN
The note with it: protein: recombinant; tags: N-terminal GST; dsDNA, one strand shown. An outline of the steps:
as §1

The target in another assay is CRX (Homo sapiens, UniProt O43186 1-299). The note with it: protein: recombinant; tags: N-terminal GST; dsDNA, one strand shown. Summed up:
as §1

The next assay has as its target ETV1 (Homo sapiens, UniProt P50549 1-477). As to conditions: protein: recombinant; tags: N-terminal GST; dsDNA, one strand shown. An outline of the steps: as §1
Another assay deals with T6, ERF (Homo sapiens, UniProt P50548 1-548).
T6 sequence: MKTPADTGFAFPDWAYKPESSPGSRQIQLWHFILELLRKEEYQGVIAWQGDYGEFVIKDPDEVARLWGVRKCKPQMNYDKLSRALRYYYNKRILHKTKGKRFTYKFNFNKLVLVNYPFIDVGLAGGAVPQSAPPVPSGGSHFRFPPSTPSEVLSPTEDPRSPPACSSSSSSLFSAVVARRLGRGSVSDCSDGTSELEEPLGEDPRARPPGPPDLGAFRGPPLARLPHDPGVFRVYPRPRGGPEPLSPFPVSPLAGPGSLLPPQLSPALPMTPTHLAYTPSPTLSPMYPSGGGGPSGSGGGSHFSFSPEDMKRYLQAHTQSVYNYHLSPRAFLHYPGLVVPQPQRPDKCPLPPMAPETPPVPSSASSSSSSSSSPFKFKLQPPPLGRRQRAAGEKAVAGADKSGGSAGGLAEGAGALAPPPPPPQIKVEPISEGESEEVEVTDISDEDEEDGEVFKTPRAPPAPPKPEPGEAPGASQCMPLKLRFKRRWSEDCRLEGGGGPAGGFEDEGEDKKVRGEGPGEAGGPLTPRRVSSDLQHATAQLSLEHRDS
As to conditions: protein: recombinant; tags: N-terminal GST; dsDNA, one strand shown. An outline of the steps:
as §1

The next assay concerns the target T7, ETV3L (Homo sapiens, UniProt Q6ZN32 1-361).
T7 sequence: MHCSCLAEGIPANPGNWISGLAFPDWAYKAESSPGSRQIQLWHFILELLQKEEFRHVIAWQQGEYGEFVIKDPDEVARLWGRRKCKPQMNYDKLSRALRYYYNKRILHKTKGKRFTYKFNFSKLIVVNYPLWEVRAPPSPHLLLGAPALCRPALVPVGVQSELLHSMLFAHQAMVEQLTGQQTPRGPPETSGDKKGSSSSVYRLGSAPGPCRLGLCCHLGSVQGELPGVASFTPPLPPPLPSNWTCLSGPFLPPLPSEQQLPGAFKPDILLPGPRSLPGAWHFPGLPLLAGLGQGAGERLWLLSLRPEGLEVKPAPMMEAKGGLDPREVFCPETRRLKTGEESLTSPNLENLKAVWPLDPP
As to conditions: protein: recombinant; tags: N-terminal GST; dsDNA, one strand shown. An outline of the steps:
as §1

The next assay concerns the target T8, ETS2 (Homo sapiens, UniProt P15036 1-469).
T8 sequence: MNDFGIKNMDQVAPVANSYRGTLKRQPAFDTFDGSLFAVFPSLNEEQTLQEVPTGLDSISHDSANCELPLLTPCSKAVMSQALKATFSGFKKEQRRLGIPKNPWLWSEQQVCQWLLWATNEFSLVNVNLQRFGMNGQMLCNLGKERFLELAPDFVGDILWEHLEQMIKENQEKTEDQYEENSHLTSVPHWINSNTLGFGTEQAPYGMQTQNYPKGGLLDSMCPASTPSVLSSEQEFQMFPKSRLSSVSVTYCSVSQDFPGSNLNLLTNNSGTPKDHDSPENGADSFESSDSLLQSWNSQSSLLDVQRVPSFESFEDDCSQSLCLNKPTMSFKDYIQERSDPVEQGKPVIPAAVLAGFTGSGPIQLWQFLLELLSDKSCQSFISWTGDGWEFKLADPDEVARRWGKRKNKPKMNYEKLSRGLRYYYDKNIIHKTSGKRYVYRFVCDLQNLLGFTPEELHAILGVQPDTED
As to conditions: protein: recombinant; tags: N-terminal GST; dsDNA, one strand shown. Summed up:
as §1

The target of another assay is T9, SPDEF (Homo sapiens, UniProt O95238 1-335).
T9 sequence: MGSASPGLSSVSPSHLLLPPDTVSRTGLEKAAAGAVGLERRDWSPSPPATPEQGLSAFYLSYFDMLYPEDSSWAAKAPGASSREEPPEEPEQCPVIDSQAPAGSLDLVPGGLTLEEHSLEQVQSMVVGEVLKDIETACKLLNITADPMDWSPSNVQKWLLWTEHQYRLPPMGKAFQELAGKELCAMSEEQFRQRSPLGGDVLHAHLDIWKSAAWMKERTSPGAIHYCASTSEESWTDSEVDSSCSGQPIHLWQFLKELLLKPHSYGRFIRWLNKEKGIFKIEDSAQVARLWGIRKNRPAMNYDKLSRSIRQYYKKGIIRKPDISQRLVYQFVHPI
The note with it: protein: recombinant; tags: N-terminal GST; dsDNA, one strand shown. Summed up:
as §1

A further assay has as its target T10, ETV7 (Homo sapiens, UniProt Q9Y603 1-341).
T10 sequence: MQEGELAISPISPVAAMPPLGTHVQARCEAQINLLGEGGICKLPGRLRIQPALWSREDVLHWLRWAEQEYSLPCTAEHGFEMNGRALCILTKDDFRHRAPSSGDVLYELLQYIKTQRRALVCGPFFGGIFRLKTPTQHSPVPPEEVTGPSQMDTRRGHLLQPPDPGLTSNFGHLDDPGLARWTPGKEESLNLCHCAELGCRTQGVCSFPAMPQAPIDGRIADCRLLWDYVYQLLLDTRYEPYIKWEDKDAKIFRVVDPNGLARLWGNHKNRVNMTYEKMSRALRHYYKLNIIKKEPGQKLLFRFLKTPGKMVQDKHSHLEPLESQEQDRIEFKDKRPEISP
The note with it: protein: recombinant; tags: N-terminal GST; dsDNA, one strand shown. Summed up:
as §1

In another assay the target is T11, ELF5 (Homo sapiens, UniProt Q9UKW6-2 1-255).
T11 sequence: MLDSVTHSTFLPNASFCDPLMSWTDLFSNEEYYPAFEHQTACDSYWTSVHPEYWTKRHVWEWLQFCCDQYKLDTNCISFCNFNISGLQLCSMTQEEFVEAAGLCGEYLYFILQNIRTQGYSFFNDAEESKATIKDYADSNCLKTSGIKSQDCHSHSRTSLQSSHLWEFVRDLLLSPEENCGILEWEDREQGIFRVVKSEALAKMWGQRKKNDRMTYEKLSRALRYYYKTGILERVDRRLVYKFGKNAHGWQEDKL
As to conditions: protein: recombinant; tags: N-terminal GST; dsDNA, one strand shown. Summed up:
as §1

A further assay concerns the target T12, ETV3 (Homo sapiens, UniProt P41162-2 1-143).
T12 sequence: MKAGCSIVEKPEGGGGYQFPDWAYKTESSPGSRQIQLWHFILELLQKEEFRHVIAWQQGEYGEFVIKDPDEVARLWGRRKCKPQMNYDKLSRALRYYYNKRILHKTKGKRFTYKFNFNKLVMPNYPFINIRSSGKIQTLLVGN
The note with it: protein: recombinant; tags: N-terminal GST; dsDNA, one strand shown. An outline of the steps:
as §1

In another assay the target is ETV6 (Homo sapiens, UniProt P41212 1-452). As to conditions: protein: recombinant; tags: N-terminal GST; dsDNA, one strand shown. Summed up: as §1
Sequence of ETV6 (P41212 whole entry): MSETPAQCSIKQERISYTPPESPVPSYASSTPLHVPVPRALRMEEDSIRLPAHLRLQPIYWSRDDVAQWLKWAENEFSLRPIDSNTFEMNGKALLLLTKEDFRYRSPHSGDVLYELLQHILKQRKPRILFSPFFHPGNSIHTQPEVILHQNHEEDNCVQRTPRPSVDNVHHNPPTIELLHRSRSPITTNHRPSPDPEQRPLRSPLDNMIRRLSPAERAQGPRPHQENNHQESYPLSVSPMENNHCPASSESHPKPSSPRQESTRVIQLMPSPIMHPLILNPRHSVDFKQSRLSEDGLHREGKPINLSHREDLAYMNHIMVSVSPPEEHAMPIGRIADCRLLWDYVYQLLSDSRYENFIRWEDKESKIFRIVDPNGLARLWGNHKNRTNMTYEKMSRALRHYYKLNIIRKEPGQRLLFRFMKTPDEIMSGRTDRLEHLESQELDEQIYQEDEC

Sequence of ETV5 (P41161 whole entry): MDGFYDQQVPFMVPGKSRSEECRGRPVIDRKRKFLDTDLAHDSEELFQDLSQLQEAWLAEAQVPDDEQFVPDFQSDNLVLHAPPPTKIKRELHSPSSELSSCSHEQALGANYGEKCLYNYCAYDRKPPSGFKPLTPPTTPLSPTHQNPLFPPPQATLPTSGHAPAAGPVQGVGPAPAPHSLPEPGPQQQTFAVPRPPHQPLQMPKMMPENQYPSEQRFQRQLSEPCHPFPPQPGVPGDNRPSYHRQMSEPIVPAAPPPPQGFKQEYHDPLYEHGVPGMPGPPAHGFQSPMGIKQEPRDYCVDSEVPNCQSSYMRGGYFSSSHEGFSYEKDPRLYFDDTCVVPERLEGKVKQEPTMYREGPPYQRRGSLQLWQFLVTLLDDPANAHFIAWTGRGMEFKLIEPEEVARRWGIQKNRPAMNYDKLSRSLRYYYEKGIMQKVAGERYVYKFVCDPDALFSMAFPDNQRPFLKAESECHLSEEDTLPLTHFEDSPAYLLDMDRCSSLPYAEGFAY
Sequence of CRX (O43186 whole entry): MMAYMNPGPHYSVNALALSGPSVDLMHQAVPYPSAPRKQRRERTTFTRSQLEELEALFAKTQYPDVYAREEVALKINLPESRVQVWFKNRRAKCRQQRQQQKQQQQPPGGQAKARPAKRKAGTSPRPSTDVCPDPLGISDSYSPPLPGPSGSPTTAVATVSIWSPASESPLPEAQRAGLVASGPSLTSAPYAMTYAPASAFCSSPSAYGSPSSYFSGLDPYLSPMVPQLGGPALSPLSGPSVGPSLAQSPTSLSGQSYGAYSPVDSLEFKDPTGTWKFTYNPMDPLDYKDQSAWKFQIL
Sequence of ELF4 (Q99607 whole entry): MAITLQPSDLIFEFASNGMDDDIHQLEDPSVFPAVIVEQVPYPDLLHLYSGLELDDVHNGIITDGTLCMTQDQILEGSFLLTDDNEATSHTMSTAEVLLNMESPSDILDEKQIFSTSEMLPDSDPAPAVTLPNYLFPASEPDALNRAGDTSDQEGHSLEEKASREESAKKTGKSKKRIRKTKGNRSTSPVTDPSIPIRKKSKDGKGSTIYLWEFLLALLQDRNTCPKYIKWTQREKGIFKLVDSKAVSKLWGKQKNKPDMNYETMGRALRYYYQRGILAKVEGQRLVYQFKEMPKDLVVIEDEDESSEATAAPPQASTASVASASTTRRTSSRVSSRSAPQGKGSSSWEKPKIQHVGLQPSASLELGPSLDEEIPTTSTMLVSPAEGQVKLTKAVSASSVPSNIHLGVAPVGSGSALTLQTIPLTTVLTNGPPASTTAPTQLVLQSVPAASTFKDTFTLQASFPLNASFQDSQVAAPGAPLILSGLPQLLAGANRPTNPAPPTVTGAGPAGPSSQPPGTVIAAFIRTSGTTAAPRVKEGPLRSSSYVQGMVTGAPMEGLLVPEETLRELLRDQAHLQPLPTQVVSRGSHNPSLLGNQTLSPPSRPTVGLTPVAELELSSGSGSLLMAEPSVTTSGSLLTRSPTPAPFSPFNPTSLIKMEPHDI
Sequence of HSF1 (Q00613 whole entry): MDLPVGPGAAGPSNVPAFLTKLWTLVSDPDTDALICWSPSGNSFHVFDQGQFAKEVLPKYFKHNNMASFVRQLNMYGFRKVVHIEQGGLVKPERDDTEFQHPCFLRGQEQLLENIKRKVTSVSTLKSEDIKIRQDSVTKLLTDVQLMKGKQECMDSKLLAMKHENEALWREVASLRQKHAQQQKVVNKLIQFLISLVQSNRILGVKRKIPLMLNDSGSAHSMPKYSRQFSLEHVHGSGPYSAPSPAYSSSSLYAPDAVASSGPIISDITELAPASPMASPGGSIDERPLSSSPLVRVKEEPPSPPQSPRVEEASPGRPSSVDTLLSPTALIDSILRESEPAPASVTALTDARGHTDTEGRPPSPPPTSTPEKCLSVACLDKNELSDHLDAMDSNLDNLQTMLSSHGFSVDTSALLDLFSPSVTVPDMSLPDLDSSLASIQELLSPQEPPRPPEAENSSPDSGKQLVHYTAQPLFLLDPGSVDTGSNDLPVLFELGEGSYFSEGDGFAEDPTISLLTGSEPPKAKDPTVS
Sequence of ETV1 (P50549 whole entry): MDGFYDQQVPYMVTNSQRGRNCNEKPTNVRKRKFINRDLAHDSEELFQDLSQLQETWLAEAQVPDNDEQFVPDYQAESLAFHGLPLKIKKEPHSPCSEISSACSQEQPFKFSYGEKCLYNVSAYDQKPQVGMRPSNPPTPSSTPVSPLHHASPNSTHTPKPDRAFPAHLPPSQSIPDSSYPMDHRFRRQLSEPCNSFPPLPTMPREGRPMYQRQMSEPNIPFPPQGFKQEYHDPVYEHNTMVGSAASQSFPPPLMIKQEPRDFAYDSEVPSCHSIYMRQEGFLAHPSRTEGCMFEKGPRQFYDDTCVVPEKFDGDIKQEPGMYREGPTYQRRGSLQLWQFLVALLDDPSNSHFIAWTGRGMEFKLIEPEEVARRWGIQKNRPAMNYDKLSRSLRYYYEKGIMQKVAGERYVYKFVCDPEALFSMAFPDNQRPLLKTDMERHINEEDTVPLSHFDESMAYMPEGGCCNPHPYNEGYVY

For TCTAGC, the binding signal is 1.25 fold enrichment (6-mer frequency, TF over GST control) in the assay with FEV; 1.27 fold enrichment (6-mer frequency, TF over GST control) in the assay with ETV5; 2.63 fold enrichment (6-mer frequency, TF over GST control) with HSF1; 1.16 fold enrichment (6-mer frequency, TF over GST control) in the assay with SPIC; 1.26 fold enrichment (6-mer frequency, TF over GST control) with ELF4; 1.39 fold enrichment (6-mer frequency, TF over GST control) with ELK4. Further, the binding signal in the assay with ETV2 is 1.19 fold enrichment (6-mer frequency, TF over GST control); with ELF3 it was 1.32 fold enrichment (6-mer frequency, TF over GST control); in the assay with CRX, 1.7 fold enrichment (6-mer frequency, TF over GST control); with ETV1, 1.21 fold enrichment (6-mer frequency, TF over GST control); with ERF, 1.35 fold enrichment (6-mer frequency, TF over GST control); with ETV3L it was 1.27 fold enrichment (6-mer frequency, TF over GST control). Moreover, the binding signal in the assay with ETS2 was 1.3 fold enrichment (6-mer frequency, TF over GST control); with SPDEF, 1.22 fold enrichment (6-mer frequency, TF over GST control); with ETV7, 1.36 fold enrichment (6-mer frequency, TF over GST control); with ELF5, 1.21 fold enrichment (6-mer frequency, TF over GST control); in the assay with ETV3 it was 1.32 fold enrichment (6-mer frequency, TF over GST control); with ETV6, 1.22 fold enrichment (6-mer frequency, TF over GST control).
